Data: ChEMBL document CHEMBL4513216, “Probing the Open Global Health Chemical Diversity Library for Multistage-Active Starting Points for Next-Generation Antimalarials” (ACS Infect Dis, 2020)
The campaign covered roughly 69,000 compounds. About 8,600 (12%) showed an effect of 50% or more. The sample as a whole holds a higher share of strong results than the screen did.

system: Plasmodium berghei; test: Screen against P. berghei liver stage (PbLuc), transformed with Luciferase, at 10uM; type: functional, HepG2; details: tested at 10 uM

| Structure (SMILES) | INHIBITION |
| --- | --- |
| Cc1csc(C2NC3(CCCC3)C(=O)N2CC2CC2)n1 (centres undefined) | 43.5% |
| Cc1cnc(CC2COCCN(C(=O)CN3CCCCC3)C2)cn1 (centres undefined) | 30.4% |
| c1ccc2nc(NCC3(N4CCOCC4)CCSC3)cnc2c1 (centres undefined) | 46.6% |
| Cc1noc(CCCC(=O)N2CCCCC2CNS(C)(=O)=O)n1 (centres undefined) | 49.7% |
| CCNc1ncc(-c2cc(-c3ccn(C)c3)nc(N)c2C#N)cn1 | 36% |
| Cc1ccc(N2CCOCC3(CCCN(c4ncc(F)cn4)C3)C2)nn1 (centres undefined) | 14.6% |
| CN(C)C(=O)c1ccc(C(C(=O)O)N(C)Cc2ccccc2Cl)cc1 (centres undefined) | 44.3% |
| CNC(=O)NC(=O)CN1CCCC(Cc2ccccc2OC)C1 (centres undefined) | -43.6% |
| CN(Cc1ccccc1NCc1cccnc1)C(=O)c1cccs1 | 49.3% |
| Cc1cc(CN(C)Cc2cc3c(cc2OC(F)F)OCO3)on1 | -19.9% |
| CC(C)Oc1ccccc1C1CC(=O)Nc2nc(N3CCOCC3)sc21 (centres undefined) | -41.2% |
| Cc1nccc(N2CCN(C3CCOCC3)CC(C(=O)N(C)C)C2)n1 (centres undefined) | 25.8% |
| Cc1ccc(C(=O)N2CCCn3nc(CCC(=O)O)cc3C2)cc1Cl | 52.5% |
| Cc1oc(C(=O)O)cc1S(=O)(=O)Nc1cc(F)ccc1F | 21% |
| Cc1ccc(C)c(C(C(=O)O)N2CCCN(Cc3ccccn3)CC2)c1 (centres undefined) | 0.139% |
| COC(=O)[C@H](C)NC(=O)c1cnc(Cc2ccc(F)cc2)s1 | 51.7% |
| Cc1cc(S(C)(=O)=O)c(C)c(S(=O)(=O)NCC2CCC2)c1 | 54.4% |
| Cc1cc(CN2CCCC2)cc(Oc2nc(C)cnc2C)c1 | 89.4% |
| CCCC(=O)N1CC[C@@H]2[C@H](CC1)N(Cc1cccnc1)CCS2(=O)=O | -1.53% |
| CN(CCC(=O)N1CCc2sccc2C1)Cc1ccc2c(c1)OCCO2 | -7.35% |
| Cc1cc(NC(=O)CO)nn1-c1ccc(Cl)cc1Cl | 19.8% |
| CCn1cnnc1CNC(=O)NC(c1ccc(OC)cc1)C1CC1 (centres undefined) | 32.5% |
| CS(=O)(=O)N1CC[C@]2(O)CCN(c3ccnc(N)n3)C[C@@H]2C1 | 20.8% |
| CCN(CC)C(=O)[C@@H]1C[C@@H](N)CN1c1nc(N(C)C)nc(C)c1C | 62.6% |
| CC(Cc1ccco1)NC(=O)Nc1cnn(CC(N)=O)c1 (centres undefined) | 0.0932% |
| CCOc1ccc(CCCC(=O)N2CCC(c3nnn[nH]3)CC2)cc1C | 17.7% |
| O=C(O)C1(Oc2ccc3c(c2)OCO3)CCN(C2CCOCC2)CC1 | 31.9% |
| Cc1nc(CN2CCn3cc(CNC(=O)C4CCC4)nc3C2)cs1 | -3.1% |
| CC(C)(C)NC(=O)[C@@H]1CNC[C@]12Cc1ccccc1C(=O)N2 | 24.2% |
